The text below walks through data of the supplement of paper PMC10849652.

Of roughly 7,900 targets only a part is listed; those with a hit were picked by preference. About 0.6% of all pairs of compound and target were hits. Unmarked numbers belong to inactive results.

What all share (assay): log2 fold change, soluble protein after heating vs DMSO (PISA); higher = thermal stabilisation; K562 cells, 10 uM, 30 min; active = over 0.2 and 3.5 SD of the protein, either way, in both replicates (recomputed)
Compound in one assay: CN1CCN(CCOc2cc(OC3CCOCC3)c3c(Nc4c(Cl)ccc5c4OCO5)ncnc3c2)CC1 [saracatinib]
In outline: (§1)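 K562 cells at 2×10^6 cells/mL were treated for 30 min with 10 μM compound, and aliquots were heated for 3 min over 48°C-58°C before pooling. Extraction used PBS with 0.5% NP-40 at 4°C, and soluble protein was the supernatant after 21,000xg for 90 min, measured by TMTpro 16plex LC-MS/MS with channel sums equalised. Thermal stability values, relative to control samples and from duplicates, are log2 fold changes.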

Compound in another assay: CN1CCN(c2nc(C3=C(c4c[nH]c5ccccc45)C(=O)NC3=O)c3ccccc3n2)CC1 [sotrastaurin]
In outline:
as §1

Compound in a further assay: CN1CC[C@H](c2c(O)cc(O)c3c(=O)cc(-c4ccccc4Cl)oc23)[C@H](O)C1 [alvocidib]
In outline: as §1

Compound in the next assay: CN1CCc2c(c3ccccc3n2Cc2ccc(C(=O)NO)cc2)C1 [Tubastatin A]
Summed up: as §1

Compound in assay [1]: CNC(=O)C1=CC=CC=C1NC2=NC(=NC=C2Cl)NC3=C(C=C(C=C3)N4CCOCC4)OC
In outline:
as §1

Compound in the next assay: CNC(=O)c1ccc(Nc2ncc(C(F)(F)F)c(NCc3nccnc3N(C)S(C)(=O)=O)n2)cc1 [defactinib]
Summed up:
as §1

Compound in a further assay: CNCc1ccc(-c2[nH]c3cc(F)cc4c3c2CCNC4=O)cc1 [rucaparib]
Summed up: as §1

Compound in assay [2]: CNc1nc(-c2ccc3c(N)n[nH]c3c2)cc(N2C[C@@H](C(=O)NC3CCCCC3)CC[C@H]2C)n1
In outline: as §1

Compound in the next assay: COC(=O)N[C@@H](C)CNc1nccc(-c2cn(C(C)C)nc2-c2cc(Cl)cc(NS(C)(=O)=O)c2F)n1 [encorafenib]
Summed up:
as §1

Compound in assay [3]: COC(=O)[C@H](CCSC)NC(=O)C1=C(C=C(C=C1)NC[C@H](CS)N)C2=CC=CC=C2
In outline: as §1

UniProt Q92522, sequence (Q92522 whole entry, looked up): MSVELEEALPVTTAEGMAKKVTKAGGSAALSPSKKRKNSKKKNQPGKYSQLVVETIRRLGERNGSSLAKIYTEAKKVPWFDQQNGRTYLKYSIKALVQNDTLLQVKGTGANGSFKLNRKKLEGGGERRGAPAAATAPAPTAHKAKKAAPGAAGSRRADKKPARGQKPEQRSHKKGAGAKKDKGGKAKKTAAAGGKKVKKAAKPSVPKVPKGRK
UniProt Q9H0R4, sequence (Q9H0R4 whole entry, looked up): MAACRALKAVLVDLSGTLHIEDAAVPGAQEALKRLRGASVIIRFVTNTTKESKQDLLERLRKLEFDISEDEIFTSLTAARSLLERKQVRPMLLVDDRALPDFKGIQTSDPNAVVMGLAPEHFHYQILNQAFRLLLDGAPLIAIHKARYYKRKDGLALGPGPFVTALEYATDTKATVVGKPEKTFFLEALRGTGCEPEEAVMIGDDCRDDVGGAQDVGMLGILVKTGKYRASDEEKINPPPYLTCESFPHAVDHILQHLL
UniProt Q12894, sequence (Q12894 whole entry, looked up): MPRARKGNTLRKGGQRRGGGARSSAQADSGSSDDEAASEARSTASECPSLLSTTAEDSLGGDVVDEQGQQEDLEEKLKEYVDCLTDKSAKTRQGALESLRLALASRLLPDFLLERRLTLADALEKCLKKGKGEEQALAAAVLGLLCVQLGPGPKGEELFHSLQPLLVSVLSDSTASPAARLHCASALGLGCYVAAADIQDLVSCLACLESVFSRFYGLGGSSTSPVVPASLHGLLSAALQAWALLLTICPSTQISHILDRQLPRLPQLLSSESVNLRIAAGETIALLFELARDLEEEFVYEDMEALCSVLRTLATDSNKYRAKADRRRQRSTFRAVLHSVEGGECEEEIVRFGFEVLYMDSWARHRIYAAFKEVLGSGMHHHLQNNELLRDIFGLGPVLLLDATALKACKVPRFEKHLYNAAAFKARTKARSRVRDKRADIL
UniProt P08754, sequence (P08754 whole entry, looked up): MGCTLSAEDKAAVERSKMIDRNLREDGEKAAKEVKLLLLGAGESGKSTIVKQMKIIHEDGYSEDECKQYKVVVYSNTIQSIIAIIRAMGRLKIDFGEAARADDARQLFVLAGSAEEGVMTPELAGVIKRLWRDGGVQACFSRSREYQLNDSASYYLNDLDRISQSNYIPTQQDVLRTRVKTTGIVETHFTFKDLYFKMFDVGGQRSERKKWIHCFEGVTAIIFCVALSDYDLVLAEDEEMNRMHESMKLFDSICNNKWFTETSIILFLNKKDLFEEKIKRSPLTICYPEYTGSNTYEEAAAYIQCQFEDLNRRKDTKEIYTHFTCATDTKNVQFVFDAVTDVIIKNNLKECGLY
UniProt Q03014, sequence (Q03014 whole entry, looked up): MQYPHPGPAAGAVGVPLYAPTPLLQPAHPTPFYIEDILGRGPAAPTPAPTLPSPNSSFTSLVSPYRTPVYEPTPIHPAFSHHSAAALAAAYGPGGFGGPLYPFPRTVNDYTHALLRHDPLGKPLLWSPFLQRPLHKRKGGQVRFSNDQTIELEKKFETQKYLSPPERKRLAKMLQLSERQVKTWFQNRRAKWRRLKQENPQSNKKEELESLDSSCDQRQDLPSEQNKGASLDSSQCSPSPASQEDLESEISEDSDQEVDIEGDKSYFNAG
UniProt Q9NP66, sequence (Q9NP66 whole entry, looked up): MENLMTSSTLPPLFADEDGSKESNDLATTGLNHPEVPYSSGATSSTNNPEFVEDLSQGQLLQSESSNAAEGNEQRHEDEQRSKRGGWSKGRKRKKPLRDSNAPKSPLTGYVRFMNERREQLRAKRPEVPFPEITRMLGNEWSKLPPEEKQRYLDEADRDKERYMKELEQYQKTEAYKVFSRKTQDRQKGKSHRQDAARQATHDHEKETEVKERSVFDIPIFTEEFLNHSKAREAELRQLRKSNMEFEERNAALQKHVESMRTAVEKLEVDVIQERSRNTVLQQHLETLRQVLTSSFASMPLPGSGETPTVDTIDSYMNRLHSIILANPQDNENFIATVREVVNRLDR
UniProt P36915, sequence (P36915 whole entry, looked up): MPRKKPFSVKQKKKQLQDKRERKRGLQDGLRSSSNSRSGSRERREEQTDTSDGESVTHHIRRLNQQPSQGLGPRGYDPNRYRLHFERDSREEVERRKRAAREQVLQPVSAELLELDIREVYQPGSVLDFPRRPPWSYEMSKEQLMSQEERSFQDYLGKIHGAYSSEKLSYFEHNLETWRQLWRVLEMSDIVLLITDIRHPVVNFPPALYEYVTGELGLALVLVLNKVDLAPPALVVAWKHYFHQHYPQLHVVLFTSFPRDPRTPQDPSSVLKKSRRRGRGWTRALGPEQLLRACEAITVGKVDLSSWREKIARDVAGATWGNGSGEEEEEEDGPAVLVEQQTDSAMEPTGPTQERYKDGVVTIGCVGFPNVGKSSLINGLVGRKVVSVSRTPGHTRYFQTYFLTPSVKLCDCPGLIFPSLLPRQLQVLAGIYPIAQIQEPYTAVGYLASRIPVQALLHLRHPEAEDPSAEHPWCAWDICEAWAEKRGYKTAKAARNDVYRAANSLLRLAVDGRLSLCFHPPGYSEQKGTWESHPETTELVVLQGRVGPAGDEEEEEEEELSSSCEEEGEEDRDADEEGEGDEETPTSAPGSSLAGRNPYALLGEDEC
UniProt P04066, sequence (P04066 whole entry, looked up): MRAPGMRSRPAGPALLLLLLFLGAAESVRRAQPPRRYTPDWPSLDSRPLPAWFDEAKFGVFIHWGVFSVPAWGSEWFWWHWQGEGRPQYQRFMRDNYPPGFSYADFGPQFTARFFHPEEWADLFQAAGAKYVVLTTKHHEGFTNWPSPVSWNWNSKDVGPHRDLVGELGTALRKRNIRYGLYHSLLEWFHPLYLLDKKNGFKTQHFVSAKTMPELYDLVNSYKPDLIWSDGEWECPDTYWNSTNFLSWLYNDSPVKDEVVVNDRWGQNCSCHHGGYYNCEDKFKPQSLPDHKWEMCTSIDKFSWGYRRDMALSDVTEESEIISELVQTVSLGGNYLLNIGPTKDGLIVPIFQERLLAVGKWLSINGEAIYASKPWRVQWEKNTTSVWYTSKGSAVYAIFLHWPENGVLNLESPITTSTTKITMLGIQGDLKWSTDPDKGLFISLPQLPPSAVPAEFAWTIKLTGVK
UniProt Q9UKN8, sequence (Q9UKN8 whole entry, looked up): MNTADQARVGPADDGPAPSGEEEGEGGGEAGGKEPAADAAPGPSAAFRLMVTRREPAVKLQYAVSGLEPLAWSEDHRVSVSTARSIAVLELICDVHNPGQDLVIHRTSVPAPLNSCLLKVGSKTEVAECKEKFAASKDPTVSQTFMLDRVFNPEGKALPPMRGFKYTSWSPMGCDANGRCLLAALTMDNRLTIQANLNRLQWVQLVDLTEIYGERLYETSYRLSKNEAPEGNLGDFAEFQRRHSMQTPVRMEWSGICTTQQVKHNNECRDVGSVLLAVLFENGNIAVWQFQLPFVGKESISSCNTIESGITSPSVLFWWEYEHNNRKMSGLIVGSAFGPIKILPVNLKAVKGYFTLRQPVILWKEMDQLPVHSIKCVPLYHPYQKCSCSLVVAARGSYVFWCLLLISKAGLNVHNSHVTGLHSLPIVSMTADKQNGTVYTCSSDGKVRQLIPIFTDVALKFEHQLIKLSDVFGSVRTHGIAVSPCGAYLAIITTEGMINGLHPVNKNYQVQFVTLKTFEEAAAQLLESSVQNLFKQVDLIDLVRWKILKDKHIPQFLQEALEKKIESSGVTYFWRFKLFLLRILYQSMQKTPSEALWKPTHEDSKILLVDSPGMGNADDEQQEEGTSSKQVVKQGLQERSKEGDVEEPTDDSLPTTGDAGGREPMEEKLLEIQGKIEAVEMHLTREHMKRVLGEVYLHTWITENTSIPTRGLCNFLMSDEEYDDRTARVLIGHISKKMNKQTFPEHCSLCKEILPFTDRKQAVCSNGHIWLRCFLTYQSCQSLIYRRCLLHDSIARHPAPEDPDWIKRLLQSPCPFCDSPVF
UniProt O00165, sequence (O00165 whole entry, looked up): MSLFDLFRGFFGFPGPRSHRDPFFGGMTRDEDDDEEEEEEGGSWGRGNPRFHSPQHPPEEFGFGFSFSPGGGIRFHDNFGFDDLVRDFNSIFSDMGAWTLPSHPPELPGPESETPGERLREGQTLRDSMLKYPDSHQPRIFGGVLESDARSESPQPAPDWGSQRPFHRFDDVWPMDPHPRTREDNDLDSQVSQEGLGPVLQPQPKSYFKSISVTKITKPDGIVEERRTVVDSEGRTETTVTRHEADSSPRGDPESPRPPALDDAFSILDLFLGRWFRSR
UniProt O94925, sequence (O94925 whole entry, looked up): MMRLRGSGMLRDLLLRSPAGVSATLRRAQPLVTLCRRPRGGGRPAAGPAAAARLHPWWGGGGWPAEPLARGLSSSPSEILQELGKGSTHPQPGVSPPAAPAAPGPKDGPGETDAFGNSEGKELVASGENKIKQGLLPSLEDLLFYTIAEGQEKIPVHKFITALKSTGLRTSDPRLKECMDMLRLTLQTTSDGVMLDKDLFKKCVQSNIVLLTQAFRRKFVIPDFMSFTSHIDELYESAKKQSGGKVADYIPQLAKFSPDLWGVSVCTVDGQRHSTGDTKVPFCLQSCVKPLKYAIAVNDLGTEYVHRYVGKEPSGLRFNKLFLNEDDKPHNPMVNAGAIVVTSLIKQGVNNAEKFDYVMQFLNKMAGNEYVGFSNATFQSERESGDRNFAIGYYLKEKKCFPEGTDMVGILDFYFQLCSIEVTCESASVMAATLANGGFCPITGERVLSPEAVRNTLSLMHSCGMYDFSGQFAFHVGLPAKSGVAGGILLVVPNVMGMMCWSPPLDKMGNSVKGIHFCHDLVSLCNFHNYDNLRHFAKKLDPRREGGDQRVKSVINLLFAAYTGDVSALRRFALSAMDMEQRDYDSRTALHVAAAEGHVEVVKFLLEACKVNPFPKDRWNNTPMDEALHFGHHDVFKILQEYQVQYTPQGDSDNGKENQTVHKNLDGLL
UniProt P63218, sequence (P63218 whole entry, looked up): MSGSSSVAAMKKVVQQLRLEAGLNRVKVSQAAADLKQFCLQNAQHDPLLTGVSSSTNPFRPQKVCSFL

IFRD2 isoform 2 (UniProt Q12894): the log2 fold change was 0.126 with saracatinib; 0.31 with sotrastaurin; -0.017 in the assay with alvocidib; -0.272 with Tubastatin A; 0.022 in assay [1]; 0.16 with defactinib. Also, the log2 fold change was -0.549 (active) in the assay with rucaparib, -0.095 in [2], -0.031 with encorafenib and 0.026 in [3].

As to HPCAL1 (UniProt P37235), the log2 fold change is 0.011 with saracatinib; 0.017 with sotrastaurin; -0.004 with alvocidib; -0.085 with Tubastatin A; 0.048 in assay [1]; -0.008 with defactinib. Besides, the log2 fold change was 0.013 in the assay with rucaparib, -0.107 in [2], -0.014 in the assay with encorafenib and -0.025 in assay [3].

Take GAK (UniProt O14976): the log2 fold change with saracatinib is 1.06; with sotrastaurin, -0.066; with alvocidib, 1.14; with Tubastatin A it was 0.011; in [1] it was 1.11; with defactinib, 0.658. Further, the log2 fold change in the assay with rucaparib was 0.237; in [2] it was 0.402; with encorafenib, -0.17; in assay [3], -0.266.

Take GNL1 (UniProt P36915): the log2 fold change with saracatinib was 0.013; with sotrastaurin, 0.013; in the assay with alvocidib it was -0.038; with Tubastatin A, 0.018; in [1], 0.009; in the assay with defactinib it was 0.023. Also, the log2 fold change was -0.039 with rucaparib, 0.016 in [2], 0.021 with encorafenib and -0.011 in assay [3].

HMG20A (UniProt Q9NP66): the log2 fold change with saracatinib was 0.038; with sotrastaurin, -0.106; in the assay with alvocidib it was -0.075; with Tubastatin A, 0.018; in assay [1] it was 0.005; with defactinib, 0.029. Further, the log2 fold change in the assay with rucaparib is -0.323; in assay [2] it was -0.015; in the assay with encorafenib, -0.109; in assay [3] it was -0.009.

As to FUCA1 (UniProt P04066), the log2 fold change in the assay with saracatinib is 0.038; in the assay with sotrastaurin it was -0.048; with alvocidib, 0.059; with Tubastatin A it was -0.035; in assay [1], -0.015; in the assay with defactinib, -0.032. Besides, the log2 fold change in the assay with rucaparib was -0.186; in assay [2], 0.023; with encorafenib it was 0; in assay [3], 0.014.

Turning to HHEX (UniProt Q03014), the log2 fold change with saracatinib is 0.095; with sotrastaurin it was -0.068; in the assay with alvocidib, -0.146; in the assay with Tubastatin A it was 0.126; in assay [1], 0.035; with defactinib, -0.173. Further, the log2 fold change was 0.04 with rucaparib, -0.011 in assay [2], -0.061 with encorafenib and 0.651 in assay [3].

Turning to HAX1 (UniProt O00165), the log2 fold change with saracatinib was -0.067; with sotrastaurin, -0.106; with alvocidib, -0.015; with Tubastatin A, 0.015; in assay [1], -0.14; with defactinib, -0.008. Also, the log2 fold change in the assay with rucaparib was 0.082; in assay [2], 0.051; in the assay with encorafenib, 0.045; in [3], -0.013.

HADHB (UniProt P55084): the log2 fold change with saracatinib is -0.111; in the assay with sotrastaurin it was 0.011; in the assay with alvocidib, -0.283; with Tubastatin A it was 0.027; in [1], 0.064; with defactinib, -0.18. The log2 fold change in the assay with rucaparib is 0.131; in assay [2] it was 0.62 (active); with encorafenib it was 0.001; in assay [3], -0.223.

As for H1FX (UniProt Q92522), the log2 fold change with saracatinib was -0.054; with sotrastaurin, -0.237; with alvocidib, 0.381; with Tubastatin A, 0.093; in assay [1], 0.041; with defactinib, 0.336. Further, the log2 fold change in the assay with rucaparib was 0.219; in [2] it was 0.102; with encorafenib, 0.121; in assay [3], 0.013.

With GNAI3 (UniProt P08754), the log2 fold change is 0.063 with saracatinib; -0.011 with sotrastaurin; -0.02 with alvocidib; 0.046 in the assay with Tubastatin A; 0.093 in assay [1]; -0.041 with defactinib. Moreover, the log2 fold change with rucaparib was -0.009; in [2] it was 0.025; with encorafenib it was -0.004; in [3] it was -0.003.

Regarding GLS (UniProt O94925), the log2 fold change with saracatinib was 0.039; with sotrastaurin, -0.023; in the assay with alvocidib, -0.147; with Tubastatin A, 0.021; in assay [1], -0.031; with defactinib, -0.167. The log2 fold change with rucaparib was 0.002; in [2], -0.092; with encorafenib it was 0.017; in assay [3] it was -0.093.

Take GTF3C4 (UniProt Q9UKN8): the log2 fold change with saracatinib is 0.06; with sotrastaurin, 0.021; with alvocidib, -0.03; with Tubastatin A, -0.009; in assay [1], -0.005; with defactinib it was -0.081. The log2 fold change with rucaparib was 0.029; in assay [2], -0.001; with encorafenib, 0.043; in [3], -0.01.

Turning to GNG5 (UniProt P63218), the log2 fold change was 0.022 with saracatinib; 0.033 with sotrastaurin; 0.019 with alvocidib; 0.049 with Tubastatin A; 0.028 in [1]; -0.041 with defactinib. The log2 fold change with rucaparib is -0.002; in assay [2], -0.041; with encorafenib, -0.073; in assay [3], -0.008.

Take HDHD2 (UniProt Q9H0R4): the log2 fold change with saracatinib is -0.004; in the assay with sotrastaurin it was -0.077; with alvocidib, -0.028; in the assay with Tubastatin A, -0.016; in assay [1], -0.017; with defactinib, 0. Further, the log2 fold change was -0.049 with rucaparib, -0.048 in assay [2], 0.016 with encorafenib and -0.018 in assay [3].
